In all, about 340,000 compounds went through this assay and about 1,000 (0.29%) were called active. Only a sample is shown. Measured potencies and affinities stand elsewhere. Values without a mark were called inactive. Cut-off read from the data, not from the text of the source: inconclusive = inhibition above about 27% without an active follow-up result; inactive = below that.

As usually defined, the inhibition is the drop in the measured response relative to a control, in per cent.

The experiment can be described thus: H1N1 influenza NS1A inhibitors, functional cell based assay (AID 504329). To be noted: percent inhibition, at 12.5 µM, stronger effect = higher value.
Take `O=C1C(Cc2ccc(O)cc2)NC(=S)N1c1ccccc1` (centres undefined): the inhibition was 2.29%.

For `O=C(N/N=C/C1C(c2ccccc2)C1(Cl)Cl)c1cccc(Br)c1` (centres undefined), the inhibition was -5.72%. As to `O=C(C[n+]1ccc(C(=O)N/N=C/c2ccc(O)cc2)cc1)c1ccccc1`, the inhibition is 2.67%.

Consider `O=C(N/N=C/c1coc2ccccc2c1=O)c1cc(Br)c(O)c(Br)c1`, for which the inhibition is -7.78%. As to `C=CCN1C(=O)/C(=C\c2ccc(C)cc2)N=C1SCC(=O)NCCC`, the inhibition was -5.98%.

For `C/C(=N\NC(=O)c1ccn(C)n1)c1cccc(NC(=O)c2ccncc2)c1`, the inhibition is 10.3%.

Regarding `COC(=O)C1=C(O)CSC1=Nc1ccc(C)cc1`, the inhibition is -6.3%. With `CCc1nn2cc(C(=O)c3ccccc3O)cnc2c1-c1ccc(F)cc1`, the inhibition was 14.5%. Turning to `O=[N+]([O-])c1ccc(/C=C/c2ccc3cccc(O)c3n2)cc1`, the inhibition is -0.58%. `O/N=C/c1ccc2cccc(O)c2n1`: the inhibition was 1.88%.

For the molecule `CCOc1ccc(OCCC(=O)NNC(=O)c2ccccc2Cl)cc1`, the inhibition is -2.63%. Under `CCN(CC)CCNC(=O)c1cc(Sc2nnc(C)s2)nc2ccccc12` stands -9.1%; under `COc1cc2[nH]c(=O)n(Cc3ccc(C(=O)NCCCN4CCC(C)CC4)cc3)c(=O)c2cc1OC`, 4.01%; under `COc1ccc(N(CC(=O)NCc2ccc(Cl)cc2)S(=O)(=O)c2c(C)noc2C)cc1`, 6.25%. In the case of `OC(CNCC(c1ccc(Cl)cc1Cl)c1c[nH]c2ccccc12)c1ccccc1` (centres undefined), the inhibition was 5.5%.

As for `NCC(c1ccc(Cl)cc1Cl)c1c[nH]c2ccccc12` (centres undefined), the inhibition is 7.89%. Take `CC[C@]12C(=O)N(C)C[C@H]([C@@H]3C(=O)N(Cc4ccccc4)C(=O)[C@@H]31)N2C(=O)c1ccc(Br)cc1`: the inhibition is 1.57%. Under `Cc1ccc(CNc2nc3ccccc3n2C)cc1` stands -2.51%; under `Cc1ccc(NCc2nc3ccccc3n2C)c(C)c1`, 1.58%; under `CN(C)c1ccc(N=Nc2nc3ccccc3n2C)cc1`, -12.4%. As to `Cn1c(N=Nc2ccccc2)nc2ccccc21`, the inhibition is 3.98%. Under `C=CCn1c(C(O)c2ccccc2)nc2ccccc21` (centres undefined) stands -2.4%; under `COC(=O)c1ccccc1NC(=O)c1cccc(NC(=O)C(C)C)c1`, -5.47%; under `Cc1ccc(Cl)c2c1NC(=O)C2(O)CC(=O)c1ccccc1O` (centres undefined), 1.71%.

As to `Cc1nn(Cc2ccc(F)cc2)c(Cl)c1/C=N/NC(=O)c1cccnc1`, the inhibition was 3.93%.

With `CCCCNC(=O)C1CCCN1S(=O)(=O)c1cccc2nsnc12` (centres undefined), the inhibition was -12.3%.

In the case of `O=c1c2c(-c3ccccc3)csc2ncn1/N=C/c1c2ccccc2cc2ccccc12`, the inhibition was 5.97%. Under `Cc1ccc(C=Nc2ccc(N(C)C)cc2)o1` stands 22.3%; under `CN(C)c1ccc(C=Nc2ccc(N(C)C)cc2)cc1`, 26.9%; under `CN1C(C(=O)NCCc2cccs2)CC2Cn3c(nc4cc5ccccc5cc43)C21` (centres undefined), 1.77%. Take `CSc1cccc(CN2CCN(CCc3ccccc3)C(CCO)C2)c1` (centres undefined): the inhibition was -1.46%. Under `O=C(c1ccco1)N1CCN(C2=NS(=O)(=O)c3ccccc32)CC1` stands -26.1%. For the molecule `O=C(c1cc(-c2ccccc2Cl)on1)N1CCN(C(=O)c2ccco2)CC1`, the inhibition was 9.97%.

On to `CN(CCO)c1cc(N2CCN(C(=O)c3ccco3)CC2)c2nonc2c1[N+](=O)[O-]`, for which the inhibition is -1.02%.

Regarding `O=C(c1ccco1)N1CCN(CCCCN2C(=O)c3ccccc3C2=O)CC1`, the inhibition was -6.16%.

`COc1ccc(C)cc1-n1nnnc1SCc1csc(C)n1`: the inhibition was -0.01%. As to `O=C(Cc1ccc2c(c1)OCCO2)Nc1cc(C(F)(F)F)ccc1N1CCOCC1`, the inhibition is -15.4%.

In the case of `O=C(CC(O)(CC(=O)OCc1ccccc1)C(=O)OCc1ccccc1)OCc1ccccc1`, the inhibition was 10.3%. For the molecule `O=C1/C(=C/c2ccc(O)c([N+](=O)[O-])c2)SC(=S)N1Cc1ccccc1`, the inhibition is 8.28%. Then `O=C1/C(=C\c2cccc(O)c2O)SC(=S)N1Cc1ccccc1`, with 11.5%; and `O=C(c1ccncc1)C12CN3CN(CN(C3)C1)C2`, with -2.7%; and `COc1cc(/C=N\NC(=O)CN2CCOCC2)ccc1OCC(=O)Nc1ccc(C)c(C)c1`, with 0.68%.

For the molecule `C/C(=N\N1CCN(Cc2ccc(Cl)cc2)CC1)c1ccc([N+](=O)[O-])cc1`, the inhibition was 1.56%.

`CC(c1ccccn1)C(C)(O)C(C)c1ccccn1` (centres undefined): the inhibition was -2.07%. On to `CC(O)(Cc1ccccn1)Cc1ccccn1`, for which the inhibition is 3.66%.

In the case of `COc1ccccc1N1CCN(Cc2cccc(OC)c2OC)CC1`, the inhibition was -12%. Take `COc1ccccc1N1CCN(Cc2cc3c(cc2Br)OCCO3)CC1`: the inhibition was 3.4%.

Regarding `COc1ccccc1N1CCN(Cc2ccc(OC)c(OC)c2OC)CC1`, the inhibition was 0.22%.

Regarding `COc1ccccc1N1CCN(Cc2cccc(OC)c2O)CC1`, the inhibition was 0.66%.

Regarding `Cc1onc(COc2ccccc2O)c1Br`, the inhibition was -2.44%.

Take `Cc1cccc(NC(=O)C2CCCN(S(=O)(=O)c3ccc4[nH]c(=O)ccc4c3)C2)n1` (centres undefined): the inhibition is 5.77%. Regarding `CC(C)C(NC(=O)c1ccc(C(C)(C)C)cc1)C(=O)NC1=NCCS1` (centres undefined), the inhibition is 8.12%. For the molecule `c1cncc(-c2cnc3ccccc3c2)c1`, the inhibition is -4.39%. With `c1cc(-c2ccncc2)ccn1`, the inhibition is -1.52%. In the case of `CN(C)c1ccc(-c2cc(O)c3ncccc3c2)cc1`, the inhibition was 21.2%. Turning to `Oc1cncc(-c2cccnc2)c1`, the inhibition was -6.57%. As to `CC1(c2nnc(-c3ccc(Cl)cc3)o2)CC(c2c(Cl)cccc2Cl)=NO1` (centres undefined), the inhibition is -2.35%. Take `Cc1ccc(NC(=S)NCc2ccccc2)c(C)c1`: the inhibition is -7.15%.

For `O=C(Cc1ccccc1)Nc1cc(C(=O)c2ccccc2)ccc1N1CCOCC1`, the inhibition was -3.63%. `COc1ccc(C(=O)NCCNc2nc3ccc(C)cc3cc2C#N)cc1`: the inhibition is -6.86%.

On to `CN(CC1CCCN(CCc2ccc(Cl)cc2)C1)C(=O)CC(F)(F)F` (centres undefined), for which the inhibition was -8.18%. As for `Cc1ccc(CNC(=O)C2CCC(=O)N(CCc3ccc(Cl)cc3)C2)s1` (centres undefined), the inhibition is -10%. Regarding `COc1ccc(C(=O)NC(C)CCCC(C)(C)O)cc1OC1CCN(C(C)=O)CC1` (centres undefined), the inhibition is -0.26%. Consider `Clc1ccc(-c2noc(COc3ccccc3)n2)cc1`, for which the inhibition is -0.74%. For `C/C(=N\NC(=O)C(c1ccccc1)c1ccccc1)c1ccccn1`, the inhibition is -11.5%. In the case of `C/C(=N/NC(=O)CNC(=O)c1ccccn1)c1ccc([N+](=O)[O-])cc1`, the inhibition is -5.71%.

Turning to `CCOc1ccc(C(=O)NCCN2CCCCC2)c(OCC)c1`, the inhibition is -19.7%. For `Cc1ccc(NC(=O)CN(C)C(=O)c2ccc(NS(=O)(=O)c3ccc4[nH]c(=O)[nH]c4c3)cc2)cc1`, the inhibition is 2.9%. `O=C(COC(=O)C12CC3CC(CC(O)(C3)C1)C2)NC(=O)NCc1ccco1`: the inhibition was -3.4%. As for `O=c1[nH]c(=S)[nH]c2scc(-c3ccc(Br)cc3)c12`, the inhibition is -20.7%. `CCn1c(C)nc2cc(C(=O)N/N=C/c3cccc(O)c3O)ccc21`: the inhibition was 0.31%. Regarding `CCn1c(C)nc2cc(C(=O)N/N=C/c3cccc(OC)c3O)ccc21`, the inhibition was 5.9%. `O=C(O)c1cc(-c2ccccc2)nc2ccccc12`: the inhibition is 1.29%. Consider `O=C(O)c1cc(-c2cccc3ccccc23)nc2ccccc12`, for which the inhibition is -1.69%.

With `COc1ccc(C(=O)N2CCN(c3ncccn3)CC2)cc1[N+](=O)[O-]`, the inhibition was -14.3%. Then `O=C(NC(=S)Nc1ccc2oc(-c3ccncc3)nc2c1)c1ccccc1F`, with 1.17%; and `O=C(N/N=C/c1c[nH]c2ccccc12)c1ccc(Cl)cc1`, with 3.88%.

Take `Clc1ccc(-c2cnc3ccccc3n2)cc1`: the inhibition is -9.76%.

Turning to `c1ccc(-c2nnc(-c3ccccn3)s2)nc1`, the inhibition was -1.25%.

As for `c1ccc(-c2nc3ccccc3[nH]2)nc1`, the inhibition was 13.8%. In the case of `c1ccc(-c2cnc(-c3ccccc3)nn2)cc1`, the inhibition was 10%. For the molecule `Clc1ccc(OCc2nc(-c3ccccn3)n[nH]2)cc1`, the inhibition was 6.94%. `c1ccc(-c2ccncc2)nc1`: the inhibition was -0.28%. For `c1ccc(-c2nc(-c3ccccn3)nc(-c3ccccn3)n2)nc1`, the inhibition is 7.93%. `c1ccc(-c2nn[nH]n2)nc1`: the inhibition is -11.7%. On to `COc1ccc(C(C)=O)cc1CN(c1ccccc1OC)S(=O)(=O)c1cccs1`, for which the inhibition is 13.1%. For the molecule `Cc1cc(C)nc(SCc2ccc(C(=O)N/N=C/c3ccco3)cc2)n1`, the inhibition was -4.36%.

On to `CCCNS(=O)(=O)c1cccc(C(=O)NC2CCCc3ccccc32)c1` (centres undefined), for which the inhibition is -1.43%. With `Cc1ccc(C)c(SCC(=O)NC2CCS(=O)(=O)C2)c1` (centres undefined), the inhibition was -12.1%. With `CCCCCCCCNC(=O)c1cnccn1`, the inhibition is -8.66%. For `Nc1nc(N)nc(-c2ccccc2O)n1`, the inhibition is 1.67%.

Take `c1ccc(-c2nc(-c3ccccn3)no2)cc1`: the inhibition is -0.45%. `Nc1nc(N)nc(-c2ccccc2-c2nc(N)nc(N)n2)n1`: the inhibition is 21.3%. `c1cc(-c2n[nH]c(-c3ccncc3)n2)ccn1`: the inhibition is -1.91%.

Regarding `c1ccc(-c2ccccn2)nc1`, the inhibition was -0.49%. For `c1ccc(-c2nc3ccccc3nc2-c2ccccn2)nc1`, the inhibition is 0.35%. For `c1ccc(-c2n[nH]c(-c3ccccn3)n2)cc1`, the inhibition was -0.5%. Consider `CSc1nncc(-c2ccccc2)n1`, for which the inhibition is -2.08%. Then `CCN(CC)S(=O)(=O)c1ccc(N2CCOCC2)c(NC(=O)COc2ccccc2C)c1`, with -22.8%.
